Source: PubChem BioAssay (EPA / NIEHS)
Where “and” joins values, the source holds several entries; their conditions need not be identical. Equal entries are not always repeated. Where a structure was tested more than once in an assay, its records may differ in their call. Calls of active or inactive are those of the source. Rule for the calls: active = hit-call score of the fitted dose curve at least 0.9, where 1 is the maximum; inactive = score below 0.9.

Test: CCTE_Shafer_MEA_dev_burst_rate: CCTE's Neural Network Formation Assay for Burst Rate, Shafer Lab (AID 2284042)
Method: CCTE_Shafer_MEA_dev assay is conducted using Axion Biosystems 48 well microelectrode array (MEA) plates and Maestro recording system. Each well of the MEA plate contains a grid of 16 microelectrodes embedded in the culture surface. Electrically active cells, such as neurons, can be cultured over the electrodes, and electrical activity in these cells can be recorded extracellularly. The spontaneous firing of neurons is captured from each electrode on a microsecond timescale providing both temporally and spatially precise data. […] The CCTE_Shafer_MEA_dev assay uses primary cultures of rat cortical neurons. Recordings are made on days post-plating 5, 7, 9 and 12. As these cultures mature over time, neural networks develop functional activity and form cohesive networks in which electrical activity can be highly coordinated. CCTE_Shafer_MEA_dev_burst_rate is 1 of 19 assay components of the CCTE_Shafer_MEA_dev assay. It measures the frequency of single-electrode bursts (temporally-clustered groups of action potential firing) as the total number of bursts divided by the length of the recording in a microelectrode array (MEA) using Axion Biosystems Maestro 768 channel amplifier with the AxIS adaptive spike detector. The mean bursting rate is averaged across the active electrodes to report a well-mean value. To collapse across multiple recordings made on days post-plating 5, 7, 9 and 12, the trapezoidal area-under-the-curve of the component is calculated.Data from the assay component CCTE_Shafer_MEA_dev_burst_rate was analyzed into 1 assay endpoint. This assay endpoint, CCTE_Shafer_MEA_dev_burst_rate, was analyzed in the negative analysis fitting direction relative to DMSO as the negative control and baseline of activity. Using a type of functional reporter, gain or loss-of-signal activity can be used to understand electrical activity.
On the day prior to culture, each well was coated thoroughly with 150 uL of 0.05% polyethyleneimine (PEI, Sigma Cat P3143) in 50 mM HEPES (Sigma Cat H7523) at a pH of 8. The plate was incubated at 37C for one hour. PEI was rinsed out with 500 uL of sterile water three times. Plates were stored at 4C until the day of culture. This culture was plated at a seeding density of 1.5 x 10^5 cells/well on a 48-well MEA plate, prepared as described above. Cells were administered via a 25 uL media/laminin ([…]; Sigma Cat L2020-1MG) drop directly onto the microelectrode array, as adding the cells with the laminin results in better attachment than pre-coating with laminin. After 2 hours, an additional 475 uL of cortical media was added and the cells returned to the incubator. Exposure starts at day 0 of plating and is continued over twelve days of network development until the experiment is terminated. Cells are fed with fresh medium on DIV 5 and 9, following the recordings on those days. The entire volume of media in the well is exchanged and any vehicle or compound treatment is renewed. Complete details are found in OP-NHEERL/ISTD/SBB/TJS/2015-03-r0 (available on request, email shafer.tim@epa.gov). Measurement of the electrical activity is non-invasive, and recordings can be made from the same plate over multiple different days of the culture. In cortical neurons, this allows for the measurement of extracellular action potentials over the period during which networks form in the MEA plate.

Row | Compound | outcome | AC50
1 | CN(C)[C@@H]1C(=O)C(C(N)=O)=C(O)[C@@]2(O)C(=O)C3=C(O)c4c(O)cccc4[C@@](C)(O)[C@H]3[C@H](O)[C@@H]12 | inactive | –
2 | CCCCSP(=O)(SCCCC)SCCCC | inactive | 71.4 µM (active)
3 | CN1COCN(Cc2cnc(Cl)s2)C1=N[N+](=O)[O-] | inactive | –
4 | CCOP(=O)(NC(C)C)Oc1ccc(SC)c(C)c1 (stereo unspecified) | inactive | 40.1 µM (active)
5 | CSC1=N[C@@](C)(c2ccccc2)C(=O)N1Nc1ccccc1 | inactive | –
6 | CCOP(=O)(SC(C)CC)N1CCSC1=O (stereo unspecified) | inactive | –
7 | COP(=O)(NC(C)=O)SC (stereo unspecified) | inactive | –
8 | COP(=O)(OC)OC(Br)C(Cl)(Cl)Br (stereo unspecified) | – | 7.93 µM (active) and 13.3 µM (active)
9 | O=[N+]([O-])c1cc(C(F)(F)F)c(Cl)c([N+](=O)[O-])c1Nc1ncc(C(F)(F)F)cc1Cl | – | 0.39 µM (active)
10 | CCOP(=S)(Oc1cnc(C(C)(C)C)nc1)OC(C)C (stereo unspecified) | inactive | 14.3 µM (active)
11 | CCCSP(=O)(OCC)SCCC | inactive | –
12 | CC(Oc1cccc(Cl)c1)C(=O)O (stereo unspecified) | inactive | –
13 | CC1=NNC(=O)N(/N=C/c2cccnc2)C1 | inactive | –
14 | C[N+]1(C)CCCCC1 | inactive | –
15 | CCOP(=S)(OCC)OC(Cl)C(Cl)(Cl)Cl (stereo unspecified) | – | 77.2 µM (active) and 23.6 µM (active)
16 | C=C(C)[C@H]1Cc2c(ccc3c2O[C@@H]2COc4cc(OC)c(OC)cc4[C@@H]2C3=O)O1 | – | 17.3 nM (active) and 6.73 nM (active)
17 | CCOP(=S)(OCC)Oc1ccc([N+](=O)[O-])cc1 | inactive | –

Row | Compound | outcome | AC50
18 | C#CCC1=C(C)C(OC(=O)C2C(C=C(C)C)C2(C)C)CC1=O (stereo unspecified) | inactive | –
19 | CC(C)N(C(=O)SCC(Cl)=C(Cl)Cl)C(C)C | inactive | –
20 | CC(C)=CC1C(C(=O)OCN2C(=O)C3=C(CCCC3)C2=O)C1(C)C (stereo unspecified) | inactive | –
21 | CC(C)[C@H](C(=O)O[C@H](C#N)c1cccc(Oc2ccccc2)c1)c1ccc(Cl)cc1 | – | 4.67 µM (active)
22 | CC[C@H](C)[C@H]1O[C@]2(C=C[C@@H]1C)C[C@@H]1C[C@@H](C/C=C(\C)[C@@H](O[C@H]3C[C@H](OC)[C@@H](O[C@H]4C[C@H](OC)[C@@H](NC)[C@H](C)O4)[C@H](C)O3)[C@@H](C)/C=C/C=C3\CO[C@@H]4[C@H](O)C(C)=C[C@@H](C(=O)O1)[C@]34O)O2 | – | 21.3 nM (active) and 3.47 nM (active)
23 | S=C1NCCN1 | inactive | –
24 | CCOC(=O)CC(SP(=O)(OC)OC)C(=O)OCC (stereo unspecified) | inactive | –
25 | C[Si](Cn1cncn1)(c1ccc(F)cc1)c1ccc(F)cc1 | inactive | –
26 | CCOP(=S)(OCC)SCCSCC | inactive | –
27 | CCCSP(=O)(OCC)Oc1ccc(Br)cc1Cl (stereo unspecified) | inactive | –
28 | COP(=O)(OC)C(O)C(Cl)(Cl)Cl (stereo unspecified) | inactive | –
29 | CC(=NC#N)N(C)Cc1ccc(Cl)nc1 | inactive | –
30 | CON=C(C(=O)OC)c1ccccc1CON=C(C)c1cccc(C(F)(F)F)c1 | – | 655 nM (active) and 1.28 µM (active)
31 | CCOP(=O)(OCC)Oc1cc(C)nc(C(C)C)n1 | inactive | –
32 | CCOP(=S)(OCC)Oc1cc(C)nc(C(C)C)n1 | inactive | –
33 | CCOP(=S)(OCC)Oc1ccc2c(C)c(Cl)c(=O)oc2c1 | inactive | –
